# Laboratory results as given in PubChem BioAssay (Tox21).
# Records with an inconclusive call do not appear. A call without a number means that no potency is given here. Active and inactive are the calls of the source. Calls come from the whole dose curve.
# Target: 5-hydroxytryptamine receptor 2A (Homo sapiens) (UniProt P28223)
# Assay: 5-hydroxytryptamine receptor 2A (HTR2A) small molecule agonists, cell-based qHTS assay (AID 1963587); note: nearly all actives have a fitted effect of over 30% in size
# Conditions: HTR2A-CHO cells, calcium flux fluorescence, agonist mode; series mostly up to 76.8 µM
# Text: National Center for Advancing Translational Sciences [NCATS]
# Division of Preclinical Innovation [DPI]
# U.S. Environmental Protection Agency [EPA]
# National Institutes of Environmental Health Sciences [NIEHS]
# National Toxicology Program [NTP]
# U.S. Food and Drug Administration [FDA]
# The HTR2A receptor is a subtype of the 5-HT2 receptor that belongs to the serotonin receptor family and is a G protein-coupled receptor (GPCR). The HTR2A-CHO cell line stably expressing human 5-hydroxytryptamine receptor 2A (HTR2A) can be used for screening agonists of interactions between 5-HT2 and its ligands. The HTR2A-CHO calcium flux assay is a homogeneous fluorescence-based assay for detecting the intracellular calcium level using FDSS kinetic plate reader system.
# HTR2A-CHO cells were dispensed at 2000 cells/3uL/well in 1536-well black-clear bottom plates using a Multidrop Dispenser. After the assay plates were incubated at a 37 C/5% CO2 incubator for 18 h, 3 uL of Dye Loading Buffer was transferred to the assay plate by a Flying Reagent Dispenser. The assay plates were incubated at 37 C for 1h. For agonist mode, 23 nL of compounds dissolved in DMSO, positive controls or DMSO only was transferred to the assay plate by a pin tool. The fluorescence intensity in the plates was measured using FDSS 7000EX kinetic plate reader for 2 min at 1 sec intervals.
# Sequence of 5-hydroxytryptamine receptor 2A (Homo sapiens) (P28223 whole entry, looked up): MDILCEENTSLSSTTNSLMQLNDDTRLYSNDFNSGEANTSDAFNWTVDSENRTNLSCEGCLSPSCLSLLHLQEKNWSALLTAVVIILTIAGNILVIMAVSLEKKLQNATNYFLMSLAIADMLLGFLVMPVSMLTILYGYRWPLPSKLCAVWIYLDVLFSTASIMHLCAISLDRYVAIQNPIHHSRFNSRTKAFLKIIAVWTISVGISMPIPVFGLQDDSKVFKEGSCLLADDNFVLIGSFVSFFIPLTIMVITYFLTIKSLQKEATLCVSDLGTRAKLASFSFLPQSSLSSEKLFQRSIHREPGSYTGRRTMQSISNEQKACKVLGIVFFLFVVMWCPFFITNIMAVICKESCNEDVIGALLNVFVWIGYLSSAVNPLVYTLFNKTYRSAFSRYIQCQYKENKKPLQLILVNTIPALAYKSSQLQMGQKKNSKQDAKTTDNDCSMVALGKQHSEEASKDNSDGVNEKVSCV
Compound,Potency,activation
CCO[Si](CC)(OCC)OCC,inactive,–
COc1ccc(-c2coc3cc(O)ccc3c2=O)cc1,inactive,–
CC(C)C(=O)Nc1cccc(C(F)(F)F)c1,inactive,–
O=C(NS(=O)(=O)/C=C/c1ccccc1)c1ccc(F)cc1Cl,inactive,–
CCOC(=O)N1CCC(Nc2ccc(Cl)cc2N)CC1,inactive,–
O=[N+]([O-])c1c(Cl)cc(Cl)cc1Cl,inactive,–
CC(C)=CCC1=C(O)c2ccccc2C(=O)C1=O,inactive,–
CC(C)C1OCCN1CCOC(=O)NCCCCCCNC(=O)OCCN1CCOC1C(C)C (stereo not given),inactive,–
CCCCCCCCCCCCSC,inactive,–
CCCCCCCC/C=C\CCCCCCCCOCCO,inactive,–
CCOC(=O)c1ccc(NC(=O)CN2CCCCC2)cc1,inactive,–
FC(F)(F)c1ccc(Cl)cc1Cl,inactive,–
Cc1c(C)c2c(c(C)c1OC(=O)CCC(=O)O)CC[C@@](C)(CCC[C@H](C)CCC[C@H](C)CCCC(C)C)O2,inactive,–
BrC(Br)C(Br)Br,inactive,–
CCOC(=O)/C=C/C(=O)OCC,inactive,–
COC(C)OC,inactive,–
CN1CCN(CC(=O)N2c3ccccc3C(=O)Nc3cccnc32)CC1,–,0.502% [at 7.02 µM] (inactive)
Cn1c(=O)cc(Oc2ccc(F)cc2F)c2cnc(NCC(C)(C)O)nc21,inactive,–
CN1CCCC(n2nc(Cc3ccc(Cl)cc3)c3ccccc3c2=O)CC1 (stereo not given),inactive,–
CC(C)(C)C(=O)/C=C/c1ccc(Cl)cc1,inactive,–

Compound,Potency,activation
Nc1cccc2c(=O)[nH][nH]c(=O)c12,inactive,–
CCOC(=O)CS,inactive,–
CC(C)CCCC(C)(C)O,inactive,–
CNc1c2c(nn1C)CCCC2,inactive,–
O=C1c2ccccc2C(=O)N1CCl,inactive,–
CC(C)=CCC/C(C)=C/C=N/O,inactive,–
CCCCCCCCCCCC(=O)NCCCN(C)C,inactive,–
CCC1(C)NC(=O)NC1=O (stereo not given),inactive,–
O=C(O)CCCCCCC(=O)O,inactive,–
Cc1cccc([N+](=O)[O-])c1C(=O)O,inactive,–
CCCCCCCCC(C)=O,inactive,–
CC1(C)OC(=O)Nc2ccc(Br)cc21,inactive,–
C=C(C)C1CC=C(C)C(O)C1 (stereo not given),inactive,–
N#Cc1ccc(C(=O)O)cc1,inactive,–
CCC(=O)CC(C)CC (stereo not given),–,6.03% [at 0.292 µM] (inactive)
CCC(O)C(C)(C)C (stereo not given),inactive,–
C=C(C)C(=O)OCCN(CC)CC,inactive,–
CN(C)CCn1nnnc1SCC1=C(C(=O)O)N2C(=O)[C@@H](NC(=O)Cc3csc(N)n3)[C@H]2SC1,inactive,–
[Cl][Pt-2]([Cl])([Cl])[Cl],inactive,–
COc1ccc(/C=C/S(=O)(=O)NC(=O)c2ccc(C)cc2Cl)cc1,inactive,–
